From ChEMBL document CHEMBL1157539, “Thousands of chemical starting points for antimalarial lead identification” (Nature, 2010)

Assays:
Format in all cases: functional
Plasmodium falciparum [1] = assay: GSK_TCMDC: Inhibition of Plasmodium falciparum 3D7 in whole red blood cells, using parasite LDH activity as an index of growth. Test compounds present at 2uM
Plasmodium falciparum [2] = assay: GSK_TCMDC: Inhibition of Plasmodium falciparum Dd2 in whole red blood cells, using parasite LDH activity as an index of growth. Test compounds present at 2uM
HepG2 = assay: GSK_TCMDC: Percent inhibition of human HepG2 cell line. Test compounds present at 10uM.

SMILES	Inhibition (Plasmodium falciparum [1])	Inhibition (Plasmodium falciparum [2])	Inhibition (HepG2)
FC(F)(F)c1ccc2[nH]c(-c3ccc(-c4cccc(CNCc5cnn(-c6ccccc6)n5)c4)s3)nc2c1.O=C(O)C(F)(F)F	100%	91%	38%
O=C(Nc1ccc(-c2nc3ccc(NC(=O)c4ccc(Br)cc4)cc3[nH]2)cc1)c1ccc(Br)cc1	98%	4%	40%
CC1CC(C)CN(S(=O)(=O)c2cc(C(=O)Nc3cccc([N+](=O)[O-])c3)ccc2Br)C1 (stereo not given)	100%	68%	1%
O=S(=O)(Nc1ccc(CCN2CCC(N3CCCCC3)CC2)cc1)c1cccc2cccnc12	100%	45%	14%
Cl.O=S(=O)(Nc1cc2c(cc1OCc1ccccc1)CCN(C1CCC1)CC2)c1ccc(-c2ccc(Cl)cc2)cc1	92%	12%	18%
CC(=O)c1cc(N2CCOCC2)ccc1N	91%	43%	7%
COc1ccc(CNCc2ccc(-c3cccc(-c4nc5ccccc5[nH]4)c3)cc2)cc1.O=C(O)C(F)(F)F	100%	85%	57%
Cc1cccc2nc(-c3ccc(-c4cccc(CNCC5CCCO5)c4)s3)[nH]c12.O=C(O)C(F)(F)F (stereo not given)	93%	11%	26%
Cc1cccc2nc(-c3ccc(-c4cccc(CNCCNC(=O)c5ccnn5C)c4)cc3)[nH]c12.O=C(O)C(F)(F)F	100%	92%	17%
CCOc1ccc(C(C)NC(=O)c2cc(Cl)ccc2OC)cc1OCC (stereo not given)	100%	99%	0%
Cc1cc(NCCC(=O)NCCc2ccccc2)nc(NCCc2ccc(F)cc2)n1.O=C(O)C(F)(F)F	92%	7%	0%
Cc1[nH]c(C)c(-c2ccc(Oc3cccc(Cl)c3)cc2)c(=O)c1Br	98%	97%	46%
COc1ccc2c(=NN=Cc3ccncc3)cc(C)[nH]c2c1	99%	95%	0%
Cc1ccc(C)c2sc(N(CCCn3ccnc3)C(=O)C=Cc3cccs3)nc12.Cl	100%	93%	20%
CC(C)C[C@H](NC(=O)c1ccc(OCCN2CCOCC2)cc1)C(=O)N[C@H](/C=N/N1CC(=O)NC1=O)CCc1ccccc1	88%	67%	10%
COc1ccc2nccc([C@@H](O)CN3CCC(NC(=O)Cn4nc(-c5ccc(C(F)(F)F)cc5)ccc4=O)CC3)c2c1	100%	90%	12%
COc1ccc2[nH]c(C)cc(=NN=Cc3cccc(Cl)c3)c2c1	100%	100%	13%
Cc1cccc2nc(-c3cccc(-c4cccc(CNCCc5ccncc5)c4)c3)[nH]c12.O=C(O)C(F)(F)F	100%	99%	20%
CS(=O)(=O)c1ccc(CCNCc2ccc(-c3ccc(CN(C(=O)c4ccc(Cl)nc4)C4CCN(Cc5ccccc5)CC4)cc3)nc2)cc1.O=C(O)C(F)(F)F	93%	70%	24%
Cc1cccc2nc(-c3ccc(-c4cccc(NC(=O)Cc5c[nH]cn5)c4)cc3)[nH]c12	98%	21%	13%
